A selection: hits, their analogues and other compounds. The true share with any hit is near 3.4%.
MITF TRPM1 inh – inhibitors of MITF-dependent TRPM1 promoter reporter, primary screen, cell-based, SK-MEL-5, single point, luciferase | inhibition, % at 12.5 µM | actives 0.83% (n = 330,000) | SK-MEL-5 TRPM1 promoter luciferase, 24 h;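 active = mean inhibition across replicates of 60% or more, whatever share of single replicates reaches that level; inconclusive = some that reach 60%, reason not given; inactive = mean inhibition across replicates below 60%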
TROY signal inh – inhibitors of TROY-driven NF-kB signaling, primary screen, Q293 LMP1-TROYcd cells, NF-kB luciferase, uHTS. Q293 LMP1-TROYcd NF-kB luciferase reporter, 4 h. inhibition, % at 10 µM. actives 0.98% (n = 360,000);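 active = compounds whose plate-normalised and pattern-corrected inhibition of the luciferase reporter signal at the single screening dose is 50% or more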
TWEAK-Fn14 inh – inhibitors of TWEAK-Fn14 signaling, primary screen, luciferase reporter cells, uHTS; inhibition, % at 10 µM; AID 1159606, 2016; TWEAK-stimulated Fn14 reporter cells, luciferase luminescence, 8 h; actives 2% (n = 360,000); in the data active = inhibition above about 50%
LMP1 NFkB inh – EBV LMP1-driven NF-kappaB luciferase reporter inhibitors, primary screen, cell-based, luminescence, single point; inhibition, % at 12.5 µM; actives 0.69% (n = 350,000); LMP1-induced NF-kappaB luciferase reporter cells; in the data active = inhibition above about 41%; inconclusive = no clear call, values can overlap the other calls;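 also: 0% = neutral control wells and 100% = reference inhibitor control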
HIF-2a block – HIF-2a reporter inhibitors, primary screen, luminescence, 786-0 RCC cells; inhibition, % at 18.8 µM; actives 0.72% (n = 360,000); 786-0 RCC cells HIF-2a reporter, luciferase luminescence, overnight; AID 624352, 2012;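 active = inhibition of the luminescence signal of 40% or more relative to plate controls, in a single-dose primary screen at 18.75 µM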
Shn3 3UTR inh – reduction of Shn3 3'UTR firefly luciferase signal, primary screen, Schnurri-3 inhibitor project, cell-based, Clone20 osteoblasts, set 2 | actives 0.52% (n = 360,000) | AID 588674, 2011 | inhibition, % at 12.5 µM | Clone20 osteoblast Shn3 3'UTR firefly luciferase, 24 h;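 active = mean inhibition of at least 75% with every replicate also reaching 75%; inconclusive = mean inhibition at least 75% but some replicate below; inactive = mean inhibition below 75%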;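 also: 0% = median of neutral control wells and 100% = pilot-screen positive control compound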
Mdm2 MdmX conf – retested Mdm2-MdmX interaction blockers, confirmation, cell-based, luminescence, single concentration, set 2 | actives 99% (n = 740) | AID 504601, 2011 | inhibition, % at 8 µM | shares compounds with HIF-2a block | SaOS-2 split-luciferase Mdm2/MdmX complementation;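 active = mean inhibition of the luminescence signal across two replicates at or above 26 percent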
Target sequence (O15151 whole entry, looked up): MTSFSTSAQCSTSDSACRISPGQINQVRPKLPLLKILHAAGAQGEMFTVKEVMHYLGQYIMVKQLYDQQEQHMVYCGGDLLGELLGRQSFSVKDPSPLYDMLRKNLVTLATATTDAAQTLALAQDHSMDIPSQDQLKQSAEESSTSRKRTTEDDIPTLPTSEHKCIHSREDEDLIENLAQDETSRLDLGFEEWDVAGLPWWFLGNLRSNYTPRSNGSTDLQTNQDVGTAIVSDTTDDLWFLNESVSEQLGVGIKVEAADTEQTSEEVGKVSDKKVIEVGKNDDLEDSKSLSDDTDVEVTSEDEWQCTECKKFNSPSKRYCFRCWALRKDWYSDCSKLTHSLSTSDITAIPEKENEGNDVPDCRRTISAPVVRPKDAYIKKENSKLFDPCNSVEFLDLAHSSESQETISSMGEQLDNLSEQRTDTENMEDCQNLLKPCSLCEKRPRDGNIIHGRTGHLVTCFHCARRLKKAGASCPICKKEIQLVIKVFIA
Target sequence (Q00987 whole entry, looked up): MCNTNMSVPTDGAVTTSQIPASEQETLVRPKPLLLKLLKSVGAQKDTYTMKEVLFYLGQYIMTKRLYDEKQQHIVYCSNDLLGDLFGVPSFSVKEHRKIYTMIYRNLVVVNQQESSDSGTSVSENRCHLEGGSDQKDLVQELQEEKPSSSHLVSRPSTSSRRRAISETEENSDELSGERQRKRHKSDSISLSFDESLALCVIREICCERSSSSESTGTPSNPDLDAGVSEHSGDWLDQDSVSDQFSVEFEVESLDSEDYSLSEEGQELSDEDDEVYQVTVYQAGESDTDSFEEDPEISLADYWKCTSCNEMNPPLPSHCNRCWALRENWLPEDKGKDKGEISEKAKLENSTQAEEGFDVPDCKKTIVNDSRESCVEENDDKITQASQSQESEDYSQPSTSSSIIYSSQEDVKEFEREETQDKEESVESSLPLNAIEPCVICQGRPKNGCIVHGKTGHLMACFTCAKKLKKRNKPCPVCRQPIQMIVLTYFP
HIF-2a inh conf – HIF-2a reporter inhibitor retest, confirmation, luminescence, 786-0 RCC cells; shares compounds with HIF-2a block; actives 56% (n = 1,800); inhibition, % at 18.8 µM; HIF-2a luciferase reporter luminescence, overnight;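 active = mean inhibition across four replicates of at least 40 percent at the single tested concentration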
HIF-1a cs – HIF-1a luciferase reporter signal reduction – MiaPaCa-2 cells, single concentration, counter-screen for HIF-2a inhibitor project, confirmation; shares compounds with HIF-2a block; MiaPaCa-2 HIF-1a luciferase reporter, desferoxamine, overnight; inhibition, % at 18.8 µM; actives 72% (n = 1,800); AID 651589, 2012;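 active = mean inhibition of the reporter signal across four replicates at the single tested dose of 50% or more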
The depositor's hits bear a star; u = inconclusive; x = not tested or not shown.

SMILES	MITF TRPM1 inh	TROY signal inh	TWEAK-Fn14 inh	LMP1 NFkB inh	HIF-2a block	Shn3 3UTR inh	HIF-2a inh conf	HIF-1a cs	others
CC1=CC(C)(C)Nc2ccc(OC(=O)CN3C(=O)CCC3=O)cc21	-1	-9	44	-13	74*	31	88*	90*
N#Cc1cc2c(nc1SCC(=O)N1CCCCC1)CCCC2	-5	2	-7	-6	-45	5	x	x
CC1CC2(C)Oc3ccccc3CC2C(C)C1CNCCCN(C)C (stereo not drawn)	97*	8	-34	-32	84*	13	6	105*	Mdm2 MdmX conf=101*
CCOc1cc(/C=C\[N+](=O)[O-])ccc1OCC(=O)N1CCOCC1	94*	15	50	14	83*	-5	88*	85*
COc1cccc(N2CC(=O)N(NC(=O)c3sc4nc(C)cc(C)c4c3N)CC2=O)c1	5	15	7	3	10	4	x	x
Clc1ccccc1CSc1nnc([C@@H]2CCCN2)o1	5	-7	8	-3	2	19	x	x
O=C(O)c1ccc2nc(-c3ccccc3)sc2c1	-25	-12	79*	11	78*	20	62*	16
CCOC(=O)c1c(NC(=O)c2c(-c3ccccc3)noc2C)sc(C)c1-c1ccccc1	7	-26	-17	21	-13	81	x	x	Mdm2 MdmX conf=102*
COc1ccccc1NC(=S)N(CCCN(C)C)Cc1cc2cc3c(cc2[nH]c1=O)OCO3	5	-18	13	-9	16	11	x	x
CCOc1ccc(C(=O)Nc2nnc(SCC(=O)NCC3CCCO3)s2)cc1 (stereo not drawn)	48	36	69*	61*	55*	7	59*	-1
Cc1nnc(NC(=O)c2cc(-c3ccncc3)nc3c(C)cccc23)s1	3	35	0	-5	16	-4	x	x
c1ccc(-c2cc(-c3cc(-c4ccccc4)on3)no2)cc1	x	-54	-17	-45	-217	-90	x	x
O=C(NCCCc1ccccc1)c1ccc([N+](=O)[O-])cc1Cl	-64	34	39	-16	-203	-17	x	x
COc1cc(OC)nc(-n2ncc(Br)c(Br)c2=O)n1	93*	63*	103*	65*	92*	97*	100*	106*
CC(C)Cc1nnc(NC(=O)C2CC(=O)N(c3ccc4c(c3)OCCO4)C2)s1 (stereo not drawn)	10	4	3	5	19	-3	x	x
COc1ccc(/C=C2/CCc3ccccc3C2=O)cc1OC	-18	-22	17	-3	-126	7	x	x
O=C(C1COc2ccccc2O1)N1CCN(Cc2ccc3c(c2)OCO3)CC1 (stereo not drawn)	4	14	5	1	3	-10	x	x
CNC(=O)COC(=O)c1ccccc1C(=O)c1ccc(Cl)c([N+](=O)[O-])c1	89*	74*	101*	8	71*	39	30	104*
CNC[C@H](Cc1ccccc1)NC[C@@H](Cc1cccc2ccccc12)NCCc1ccc(C)cc1	-6	-1	-44	-8	22	6	x	x	Mdm2 MdmX conf=101*
COc1ccc(-n2nc(C(=O)NCC(=O)N3CCC(C(N)=O)CC3)c3ccccc3c2=O)cc1	-5	3	21	1	-9	5	x	x
COCC(COS(N)(=O)=O)Cc1ccccc1 (stereo not drawn)	1	11	11	-1	6	-4	x	x
COc1ncnc2c1ncn2CCCNCC(C)c1ccccc1 (stereo not drawn)	x	5	0	12	2	-10	x	x
O=[N+]([O-])c1ccc(Sc2cccc3cccnc23)c([N+](=O)[O-])c1	76*	25	64*	-98	17	93*	x	x	Mdm2 MdmX conf=83*
CCOc1ccc(NC(=O)CN(C)C(=O)c2cc3c(s2)CCC3)cc1OCC	x	-2	11	-6	19	-2	x	x
Nc1ncnc(N2CCc3ccccc32)c1[N+](=O)[O-]	23	61*	84*	65*	18	-3	x	x	Mdm2 MdmX conf=93*
SMILES	MITF TRPM1 inh	TROY signal inh	TWEAK-Fn14 inh	LMP1 NFkB inh	HIF-2a block	Shn3 3UTR inh	HIF-2a inh conf	HIF-1a cs	others
COc1ccc(C2c3ccc(O)cc3Oc3ncn4nc(-c5cccnc5)nc4c32)cc1OC (stereo not drawn)	11	35	18	11	52*	30	37	57*
Cc1ccc(C(=O)NC(C#N)=C(Cl)Cl)cc1	x	x	x	x	x	x	x	x	Mdm2 MdmX conf=103*
COC(=O)c1nn(-c2ccc3c(c2)OCO3)cc1O	-50	-22	29	-13	-222	-11	x	x
COc1ccc(NC(=O)Nc2cccc3c2O[C@@H](CN(C)CC2CCCCC2)[C@@H](C)CN([C@H](C)CO)C3=O)cc1	-10	3	0	2	-3	-17	x	x
CCCCCCCCN1C(=O)[C@H](CC(=O)NCCC(C)C)C[C@@]2(C(=O)OCC)CCC=C12	x	x	x	x	3	x	x	x
CCOc1ccc2nc(SCc3ccc(CC(=O)O)cc3)c(C#N)cc2c1	1	76*	37	1	83*	-1	89*	57*
Cc1nc2ccccc2n1-c1nc(-c2ccco2)cc(C(F)(F)F)n1	76*	-22	43	-90	46*	-1	32	80*
NS(=O)(=O)c1ccc(CCN2C(=O)/C(=C\c3ccc(Cl)cc3)SC2=S)cc1	-7	-2	-46	24	42*	18	x	x	Mdm2 MdmX conf=103*
CN(CC(=O)Nc1ccc(F)c(F)c1F)C(=O)Cc1ccc(S(=O)(=O)N2CCOCC2)s1	5	10	19	7	12	-13	x	x
Cn1cnc([N+](=O)[O-])c1Sc1nc2ccccc2[nH]1	x	3	10	x	28	15	x	x

Compound activity: PubChem, several laboratories
